Here are results for 14 compounds from PubChem BioAssay (EPA / NIEHS).

Test [1] can be described thus: CCTE_Shafer_MEA_acute_cross_correlation_area: CCTE's Neural Acute Assay for Area of Cross Correlation, Shafer Lab (AID 2284024).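 Also: curves fitted for loss of cross-correlation area so actives lower synchrony.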 In short, it runs like this: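 Rat primary cortical neurons on 48-well MEA, DIV 13 or 15; compounds 0.03-40 uM. Baseline and post-exposure 40 min recordings at 37 C; percent change in area under pooled inter-electrode cross-correlation near zero lag, relative to DMSO.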

A short description of test [2]: CCTE_Shafer_MEA_acute_cross_correlation_HWHM: CCTE's Neural Acute Assay for Cross Correlation at Half Width at Half Maximum, Shafer Lab (AID 2284026).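 Also: percent change per well from pre-dose baseline in spike cross-correlogram half width; hits are a decrease in cross-correlogram half width relative to DMSO.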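 As to outcome: spontaneous network firing of rat primary cortical neurons on multiwell microelectrode arrays.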 Put shortly:
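Rat primary cortical neurons on 48-well MEA plates; 40-min baseline and 40-min post-exposure recordings at 37 C on DIV 13 or 15, compounds 0.03-40 uM. Spikes detected at 8x rms noise; percent change in cross-correlogram HWHM per well vs baseline.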

Test [3] can be described thus: CCTE_Shafer_MEA_acute_synchrony_index: CCTE's Neural Acute Assay for Synchrony, Shafer Lab (AID 2284027).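 Also: network synchrony index of spontaneous spiking in primary rat cortical neurons on MEAs; fitted for loss of signal so actives lower synchrony relative to DMSO.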 In short, it runs like this: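 Spontaneous firing of mature rat cortical networks is captured extracellularly on microelectrode arrays at 37 C, with wells needing ≥10 active electrodes. Each compound (0.03-40 uM) is judged by the change in synchrony index from baseline over 40 min.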

Test [4] can be described thus: CCTE_Shafer_MEA_dev_firing_rate_mean: CCTE's Neural Network Formation Assay for Mean Firing Rate, Shafer Lab (AID 2284031). In short, it runs like this: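 Developing rat cortical networks on MEA plates undergo 12-day compound exposure. Firing frequency, averaged across active electrodes, is integrated as area under the curve over four recording days, referenced to DMSO.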

Test [5] is described as follows: CCTE_Shafer_MEA_dev_per_burst_spike_percent: CCTE's Neural Network Formation Assay for Percent of Spikes in a Burst, Shafer Lab (AID 2284032).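 As to AC50: fitted as a decrease in burst spike percentage below DMSO baseline.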 In short, it runs like this:
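Rat primary cortical neurons on 16-electrode MEA wells, dosed from plating day 0 for 12 days with renewal on DIV 5 and 9; spikes-in-bursts percentage averaged over bursting electrodes, collapsed as AUC across days 5, 7, 9, 12; loss direction versus DMSO.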

A short description of test [6]: CCTE_Shafer_MEA_dev_active_electrodes_number: CCTE's Neural Network Formation Assay for Number of Active Electrodes, Shafer Lab (AID 2284040; active = hit-call score of the fitted dose curve at least 0.9, where 1 is the maximum;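 as to AC50: potency for loss of active electrodes versus DMSO so lower counts are hits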). In short, it runs like this:
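Rat cortical primary cultures, 1.5 x 10^5 cells/well, PEI-coated MEA, laminin drop. Continuous exposure DIV 0–12; full media/compound change DIV 5, 9. Readout: electrodes with mean firing ≥5 spikes/min; AUC across days; loss vs DMSO.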

The nature of test [7]: CCTE_Shafer_MEA_dev_burst_rate: CCTE's Neural Network Formation Assay for Burst Rate, Shafer Lab (AID 2284042). In short, it runs like this: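 Primary rat cortical neurons on PEI-coated 48-well MEA plates (laminin added with cells at plating) (16 electrodes/well), exposed from plating to day 12, dosing renewed at DIV 5 and 9. Burst rate averaged over active electrodes, recorded DIV 5, 7, 9, 12, summarized as AUC; loss versus DMSO.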

A short description of test [8]: CCTE_Shafer_MEA_dev_bursting_electrodes_number: CCTE's Neural Network Formation Assay for Number of Bursting Electrodes, Shafer Lab (AID 2284043; active = hit-call score of the fitted dose curve at least 0.9, where 1 is the maximum;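 as to AC50: potency is for loss of bursting electrodes relative to DMSO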). Put shortly:
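Read-out is the per-well number of electrodes bursting at least once every 2 minutes, recorded on days 5, 7, 9 and 12 and collapsed by trapezoidal area under the curve. Cultures were primary rat cortical neurons on MEA plates, treated continuously from plating.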

A short description of test [9]: CCTE_Shafer_MEA_dev_per_burst_interspike_interval: CCTE's Neural Network Formation Assay for Burst Interspike Interval, Shafer Lab (AID 2284044).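 Also: mean spike spacing inside bursts as AUC over recordings on days 5 7 9 12.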 In short, it runs like this:
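Primary rat cortical neurons on 48-well MEA plates, exposed from day 0 through day 12, treatment renewed at DIV 5 and 9. Within-burst interspike interval recorded days 5, 7, 9, 12, well-averaged, summarised as AUC; negative fit versus DMSO.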

The nature of test [10]: CCTE_Shafer_MEA_dev_interburst_interval_mean: CCTE's Neural Network Formation Assay for Mean Interburst Interval, Shafer Lab (AID 2284046).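 Also: well-mean interburst interval of bursting electrodes as AUC over four recording days; curve fitted for decrease in interburst interval relative to DMSO.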 Put shortly:
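Recordings on days 5, 7, 9 and 12 give well-mean interburst interval across actively bursting electrodes, summarized as area under the curve. Cultures: rat cortical neurons, continuous exposure from day 0, compound renewed at feeds; decrease analyzed versus DMSO.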

Test [11] in a line: CCTE_Shafer_MEA_dev_inter_network_spike_interval_mean: CCTE's Neural Network Formation Assay for Mean Inter-network Spike Interval, Shafer Lab (AID 2284047). Put shortly:
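Primary rat cortical neurons on 16-electrode MEA wells, exposed from plating day 0 through DIV 12, compound renewed at DIV 5 and 9 media changes. Mean interval between network-spike peaks recorded DIV 5, 7, 9, 12; collapsed as trapezoidal AUC, fitted downward versus DMSO.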

A short description of test [12]: CCTE_Shafer_MEA_dev_network_spike_number: CCTE's Neural Network Formation Assay for Number of Network Spikes, Shafer Lab (AID 2284048).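 Also: synchronized bursts across electrodes counted on days 5 7 9 12 and integrated as AUC.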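 As to AC50: fit as a loss of signal meaning fewer network spikes than DMSO.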 Put shortly:
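Developing networks of primary rat cortical neurons are treated over 12 days starting at plating, with media and compound fully replaced on DIV 5 and 9. Network spike counts from four recording days are integrated as trapezoidal AUC.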

The target in test [13] is Estrogen receptor (Homo sapiens) (UniProt P03372). Nature of the test: CCTE_Deisenroth_AIME_384WELL_LUC_Active: CCTE's 384-well Estrogen Receptor Transactivation Assay with AIME metabolic competence (ERTA luciferase; metabolism positive), Deisenroth Lab (AID 2284030; active = hit-call score of the fitted dose curve at least 0.9, where 1 is the maximum). Put shortly:
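Chemicals (10-point, 0.002-200 uM) were first incubated 2 hours with alginate-immobilized induced male Sprague Dawley rat liver S9. The conditioned medium was then applied to VM7Luc4E2 cells for 24 hours, with ER luciferase induction read by luminescence relative to 17beta-estradiol.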

A short description of test [14]: CCTE_Deisenroth_AIME_384WELL_CTox_Active: Cytotoxicity Assessment (CTOX) in CCTE's 384-well Estrogen Receptor Transactivation Assay with AIME metabolic competence (metabolism positive), Deisenroth Lab (AID 2284037; active = hit-call score of the fitted dose curve at least 0.9, where 1 is the maximum;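 also: chemicals first conditioned 2 h by alginate-bound induced rat liver S9 before cells; activity means signal loss indicating cell death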). Put shortly:
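Cytotoxicity in VM7Luc4E2 breast cells, 24 hour, measured as protease-substrate fluorescence loss, after 2-hour metabolic conditioning with induced rat hepatic S9 in alginate microspheres. Concentrations 0.002 - 200 uM, 10 points, bidirectional fitting.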

In test [15] the target is Estrogen receptor (Homo sapiens) (UniProt P03372). Nature of the test: CCTE_Deisenroth_AIME_384WELL_LUC_Inactive: CCTE's 384-well Estrogen Receptor Transactivation Assay without AIME metabolic competence (ERTA luciferase; metabolism negative), Deisenroth Lab (AID 2284038; active = hit-call score of the fitted dose curve at least 0.9, where 1 is the maximum;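 also: VM7Luc4E2 breast cells given medium preincubated 2 h with S9-free microspheres; hits raise estrogen receptor luciferase signal so potencies reflect agonists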). Put shortly: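 Chemicals (10-point series, 0.002 - 200 uM) were incubated 2 hours with alginate-water microsphere lids lacking S9, then the conditioned medium was transferred to VM7Luc4E2 breast cells for 24 hour. Luciferase induction was read by bioluminescence, fitted upward relative to 17beta-estradiol.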

The target is the same in test [16]. Nature of the test: CCTE_Deisenroth_AIME_384WELL_LUC_Shift: CCTE's 384-well Estrogen Receptor Transactivation Assay with AIME metabolic competence data shift (ERTA luciferase; difference in metabolism positive and negative), Deisenroth Lab (AID 2284041).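 Also: shift is response with S9 minus without S9 so positive means metabolism raised ER signal.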 In short, it runs like this: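 Test chemicals (0.002–200 uM, 10-point) were pre-incubated 2 h with alginate microspheres containing phenobarbital/beta-naphthoflavone-induced male Sprague Dawley rat liver S9 or water, then medium was transferred to VM7Luc4E2 cells for 24 h luciferase readout; shift = S9-positive minus S9-negative normalized response.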

Test [17] is described as follows: CCTE_Deisenroth_AIME_384WELL_CTox_Inactive: Cytotoxicity Assessment (CTOX) in CCTE's 384-well Estrogen Receptor Transactivation Assay without AIME metabolic competence (metabolism negative), Deisenroth Lab (AID 2284039; active = hit-call score of the fitted dose curve at least 0.9, where 1 is the maximum;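 also: cell viability via live-cell protease substrate cleaved to fluorescent probe; cells exposed 24 h to medium preincubated 2 h with alginate-water beads without S9; loss of fluorescence signal means loss of viability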). Put shortly:
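VM7Luc4E2 cells, metabolism-negative arm: test chemicals (0.002–200 uM, 10 points) pre-incubated 2 h with alginate-water microspheres, then medium transferred to cells for 24 h. Viability read as protease-substrate cleavage to fluorescent probe; loss-of-signal, bidirectional fitting.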

Records with an inconclusive call do not appear. Calls of active or inactive are those of the source. The calls were made as follows, unless noted: active = hit-call score of the fitted dose curve at least 0.9, where 1 is the maximum; inactive = score below 0.9.

Chain of Estrogen receptor (Homo sapiens) (P03372 whole entry, looked up): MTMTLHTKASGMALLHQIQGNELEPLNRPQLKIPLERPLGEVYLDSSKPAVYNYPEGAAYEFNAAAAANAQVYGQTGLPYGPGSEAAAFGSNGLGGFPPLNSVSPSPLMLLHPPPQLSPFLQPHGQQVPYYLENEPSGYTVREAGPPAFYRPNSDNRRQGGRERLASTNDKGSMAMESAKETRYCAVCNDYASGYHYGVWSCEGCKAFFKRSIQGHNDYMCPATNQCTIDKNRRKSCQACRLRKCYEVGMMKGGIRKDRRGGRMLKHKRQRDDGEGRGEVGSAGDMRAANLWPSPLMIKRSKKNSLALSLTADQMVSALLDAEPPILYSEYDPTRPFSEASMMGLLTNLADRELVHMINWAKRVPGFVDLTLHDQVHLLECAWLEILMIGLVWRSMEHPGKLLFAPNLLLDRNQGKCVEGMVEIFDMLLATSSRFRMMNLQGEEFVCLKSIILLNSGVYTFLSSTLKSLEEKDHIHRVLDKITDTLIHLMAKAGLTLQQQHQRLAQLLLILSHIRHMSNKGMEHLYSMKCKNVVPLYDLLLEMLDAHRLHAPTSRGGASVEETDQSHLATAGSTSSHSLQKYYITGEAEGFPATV

The term AC50 denotes the concentration giving half of the maximal activity seen. Take `c1ccc2cc3ccccc3cc2c1`: the half-maximal activity concentration (AC50) in [1] is 0.00687 µM (active). The compound was called inactive in test [2], in [3], in test [4], in test [5], in [6] and in test [7]. In addition, the compound was called inactive in test [8], in test [9], in test [10], in test [11] and in test [12].

Regarding `c1ccc(C(O[C@@H]2CCCN(CCc3ccc4c(c3)OCO4)C2)c2ccccc2)cc1`, the compound was classed as inactive in test [1], in test [2], in test [3], in [14], in [15] and in [16]. For the same compound, the half-maximal activity concentration (AC50) in test [13] was 29.1 µM (active).

In the case of `CCc1cccc(CC)c1N`, the outcome in [13], in test [14], in test [15] and in [16] was inactive. The AC50 in test [17] was 160 µM (active).

As to `c1ccc2c(c1)-c1cccc3c1c-2cc1ccccc13`, the outcome in [13], in test [4], in test [5], in [14], in [15] and in test [16] was inactive. The compound was classed as inactive in [7], in [9], in [10], in test [11] and in [12]. Also, the AC50 in [17] is 19.8 µM (active); in test [6], 7.57 µM (active); in test [8] it was 5.07 µM (active).

With `COCc1nnc(-c2ccc[n+]([O-])c2)n1-c1c(Cl)c(Cl)cc2[nH]c(=O)c(=O)[nH]c12`, the compound was called inactive in [1]. For the same compound, the half-maximal activity concentration (AC50) in test [2] was 8.51 µM (active); in test [3], 14.7 µM (active).

Take `OC(CCl)CCl`: the call in test [1], in test [2] and in [3] was inactive.

On to `COc1cc(C(C)C)c2c(c1)S(=O)(=O)N(COc1cc(=O)n3cccc(OCCN4CCCCC4)c3n1)C2=O`, for which the call in [1] was inactive. Also, the half-maximal activity concentration (AC50) was 7.59 µM (active) in test [2] and 7.39 µM (active) in test [3].

In the case of `CCCCCCCC1CCC(=O)O1` (stereo not given), the outcome in [1] and in test [3] was inactive.

In the case of `CC[C@H](C)C(=O)O[C@H]1C[C@H](O)C=C2C=C[C@H](C)[C@H](CC[C@@H](O)C[C@@H](O)CC(=O)O)[C@H]21`, the compound was called inactive in test [1], in test [2], in test [3], in test [4], in test [7] and in test [9]. In addition, the call in [10] and in test [11] was inactive. The concentration at half-maximal activity (AC50) in test [5] is 1.92 µM (active); in test [6], 2.28 µM (active); in [12], 0.143 µM (active).

Turning to `CCCCOC(=O)c1ccccc1`, the compound was called inactive in test [13], in [14], in test [15], in [17] and in [16].

With `OCc1ccccc1`, the compound was called inactive in test [1], in [2], in test [3], in test [13], in test [14] and in test [15]. Also, the result in test [17] and in test [16] was inactive.

`CCc1ccc(O)c(C(C)(C)C)c1`: the call in test [1], in [2], in test [3], in test [14], in test [17] and in [16] was inactive.

Consider `CCCCCCCC/C=C\CCCCCCCC(=O)OC[C@@H](O)[C@H]1OC[C@H](O)[C@H]1O`, for which the outcome in [1], in test [2] and in test [3] was inactive.

Regarding `Cc1ncc([C@@H](CCCCCCc2ccc3c(n2)NCCC3)CC(=O)O)cn1`, the result in test [1], in test [2] and in test [3] was inactive.
